Test results published in the supplement of paper PMC8728848.
Many of the other results were omitted from the sample, so the strongest signals are more common in it than they were.

How the values were obtained:
Assay in all cases: glycan array binding signal (z-score within array); higher = stronger binding
Fuc(a1-2)Gal(b1-4)GlcNAc = conditions: glycan notation: IUPAC condensed, linker removed; mutation: A146Q
Summary of the method: (§1)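 From the Consortium for Functional Glycomics database, 3228 arrays were curated, keeping only those whose protein sequence was available. Binding is given as a within-array Z-score averaged across arrays sharing a protein sequence and across linkers. Negative Z-scores can be read as non-binding.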

[1] = biological target: Fuc(a1-2)[Gal(a1-3)]Gal(b1-3)GlcNAc; conditions: glycan notation: IUPAC condensed, linker removed; mutation: A146Q
Summary of the method: as §1

[2] = biological target: Fuc(a1-2)[Gal(a1-3)]Gal(b1-3)GlcNAc(b1-2)Man(a1-3)[Fuc(a1-2)[Gal(a1-3)]Gal(b1-3)GlcNAc(b1-2)Man(a1-6)]Man(b1-4)GlcNAc(b1-4)GlcNAc; conditions: glycan notation: IUPAC condensed, linker removed; mutation: A146Q
Summary of the method: as §1

[3] = biological target: Fuc(a1-2)[Gal(a1-3)]Gal(b1-4)Glc; conditions: glycan notation: IUPAC condensed, linker removed; mutation: A146Q
Summary of the method: as §1

[4] = biological target: Fuc(a1-2)[Gal(a1-3)]Gal(b1-4)GlcNAc; conditions: glycan notation: IUPAC condensed, linker removed; mutation: A146Q
Summary of the method: as §1

[5] = biological target: Fuc(a1-2)[Gal(a1-3)]Gal(b1-4)GlcNAc(b1-2)Man(a1-3)[Fuc(a1-2)[Gal(a1-3)]Gal(b1-4)GlcNAc(b1-2)Man(a1-6)]Man(b1-4)GlcNAc(b1-4)GlcNAc; conditions: glycan notation: IUPAC condensed, linker removed; mutation: A146Q
Summary of the method: as §1

[6] = biological target: Fuc(a1-2)[GalNAc(a1-3)]Gal(b1-3)GalNAc(a1-3)[Fuc(a1-2)]Gal(b1-4)GlcNAc; conditions: glycan notation: IUPAC condensed, linker removed; mutation: A146Q
Summary of the method: as §1

Fuc(a1-4)GlcNAc = conditions: glycan notation: IUPAC condensed, linker removed; mutation: A146Q
Summary of the method: as §1

Gal(a1-3)Gal(b1-3)GlcNAc = conditions: glycan notation: IUPAC condensed, linker removed; mutation: A146Q
Summary of the method: as §1

Gal(a1-6)Glc = conditions: glycan notation: IUPAC condensed, linker removed; mutation: A146Q
Summary of the method: as §1

[7] = biological target: Gal(b1-3)Gal(b1-4)GlcNAc(b1-2)Man(a1-3)[Gal(b1-3)Gal(b1-4)GlcNAc(b1-2)Man(a1-6)]Man(b1-4)GlcNAc(b1-4)GlcNAc; conditions: glycan notation: IUPAC condensed, linker removed; mutation: A146Q
Summary of the method: as §1

Gal(b1-4)GlcNAc = conditions: glycan notation: IUPAC condensed, linker removed; mutation: A146Q
Summary of the method: as §1

[8] = biological target: Gal(b1-4)GlcNAc(b1-2)Man(a1-3)Man(b1-4)GlcNAc(b1-4)GlcNAc; conditions: glycan notation: IUPAC condensed, linker removed; mutation: A146Q
Summary of the method: as §1

[9] = biological target: Gal(b1-4)GlcNAc(b1-2)Man(a1-3)[Man(a1-6)]Man(b1-4)GlcNAc(b1-4)GlcNAc; conditions: glycan notation: IUPAC condensed, linker removed; mutation: A146Q
Summary of the method: as §1

[10] = biological target: Gal(b1-4)GlcNAc(b1-3)Gal(b1-4)GlcNAc(b1-3)Gal(b1-4)GlcNAc; conditions: glycan notation: IUPAC condensed, linker removed; mutation: A146Q
Summary of the method: as §1

[11] = biological target: Gal(b1-4)GlcNAc(b1-3)GalNAc; conditions: glycan notation: IUPAC condensed, linker removed; mutation: A146Q
Summary of the method: as §1

[12] = biological target: Gal(b1-4)GlcNAc(b1-3)[GlcNAc(b1-6)]Gal(b1-4)GlcNAc; conditions: glycan notation: IUPAC condensed, linker removed; mutation: A146Q
Summary of the method: as §1

Gal3S(b1-4)GlcNAc6S = conditions: glycan notation: IUPAC condensed, linker removed; mutation: A146Q
Summary of the method: as §1

Gal6S(b1-4)GlcNAc6S = conditions: glycan notation: IUPAC condensed, linker removed; mutation: A146Q
Summary of the method: as §1

[13] = biological target: GlcNAc(a1-4)Gal(b1-4)GlcNAc(b1-3)Gal(b1-4)GlcNAc(b1-3)Gal(b1-4)GlcNAc; conditions: glycan notation: IUPAC condensed, linker removed; mutation: A146Q
Summary of the method: as §1

GlcNAc(b1-4)GlcNAc = conditions: glycan notation: IUPAC condensed, linker removed; mutation: A146Q
Summary of the method: as §1

[14] = biological target: Kdn(a2-3)Gal(b1-4)[Fuc(a1-3)]GlcNAc; conditions: glycan notation: IUPAC condensed, linker removed; mutation: A146Q
Summary of the method: as §1

[15] = biological target: Man(a1-2)Man(a1-2)Man(a1-3)Man; conditions: glycan notation: IUPAC condensed, linker removed; mutation: A146Q
Summary of the method: as §1

[16] = biological target: Man(a1-2)Man(a1-2)Man(a1-6)[Man(a1-3)]Man; conditions: glycan notation: IUPAC condensed, linker removed; mutation: A146Q
Summary of the method: as §1

Man(a1-2)Man(a1-3)Man = conditions: glycan notation: IUPAC condensed, linker removed; mutation: A146Q
Summary of the method: as §1

[17] = biological target: Man(a1-2)Man(a1-3)[Man(a1-2)Man(a1-6)]Man(a1-6)[Man(a1-2)Man(a1-2)Man(a1-3)]Man(b1-4)GlcNAc(b1-4)GlcNAc; conditions: glycan notation: IUPAC condensed, linker removed; mutation: A146Q
Summary of the method: as §1

[18] = biological target: Neu5Ac(a2-3)Gal(b1-3)[Fuc(a1-4)]GlcNAc(b1-3)Gal(b1-4)[Fuc(a1-3)]GlcNAc; conditions: glycan notation: IUPAC condensed, linker removed; mutation: A146Q
Summary of the method: as §1

[19] = biological target: Neu5Ac(a2-3)Gal(b1-4)[Fuc(a1-3)]GlcNAc6S; conditions: glycan notation: IUPAC condensed, linker removed; mutation: A146Q
Summary of the method: as §1

[20] = biological target: Neu5Ac(a2-6)Gal(b1-4)GlcNAc(b1-2)Man(a1-6)[Man(a1-3)]Man(b1-4)GlcNAc(b1-4)GlcNAc; conditions: glycan notation: IUPAC condensed, linker removed; mutation: A146Q
Summary of the method: as §1

[21] = biological target: Neu5Ac(a2-6)Gal(b1-4)GlcNAc(b1-3)Gal(b1-4)GlcNAc(b1-3)Gal(b1-4)GlcNAc; conditions: glycan notation: IUPAC condensed, linker removed; mutation: A146Q
Summary of the method: as §1

[22] = biological target: Neu5Ac(a2-3)[GalNAc(b1-4)]Gal(b1-4)Glc; conditions: glycan notation: IUPAC condensed, linker removed
Summary of the method: as §1

[23] = biological target: Neu5Ac(a2-6)Gal(b1-4)GlcNAc(b1-2)Man(a1-3)[Neu5Ac(a2-6)Gal(b1-4)GlcNAc(b1-2)Man(a1-6)]Man(b1-4)GlcNAc(b1-4)GlcNAc; conditions: glycan notation: IUPAC condensed, linker removed
Summary of the method: as §1

[24] = biological target: Neu5Gc(a2-3)Gal(b1-4)[Fuc(a1-4)]GlcNAc; conditions: glycan notation: IUPAC condensed, linker removed
Summary of the method: as §1

Binder | glycan array binding signal (z-score) (Fuc(a1-2)Gal(b1-4)GlcNAc) | glycan array binding signal (z-score) [1] | glycan array binding signal (z-score) [2] | glycan array binding signal (z-score) [3] | glycan array binding signal (z-score) [4] | glycan array binding signal (z-score) [5] | glycan array binding signal (z-score) [6] | glycan array binding signal (z-score) (Fuc(a1-4)GlcNAc) | glycan array binding signal (z-score) (Gal(a1-3)Gal(b1-3)GlcNAc) | glycan array binding signal (z-score) (Gal(a1-6)Glc) | glycan array binding signal (z-score) [7] | glycan array binding signal (z-score) (Gal(b1-4)GlcNAc) | glycan array binding signal (z-score) [8] | glycan array binding signal (z-score) [9] | glycan array binding signal (z-score) [10] | glycan array binding signal (z-score) [11] | glycan array binding signal (z-score) [12] | glycan array binding signal (z-score) (Gal3S(b1-4)GlcNAc6S) | glycan array binding signal (z-score) (Gal6S(b1-4)GlcNAc6S) | glycan array binding signal (z-score) [13] | glycan array binding signal (z-score) (GlcNAc(b1-4)GlcNAc) | glycan array binding signal (z-score) [14] | glycan array binding signal (z-score) [15] | glycan array binding signal (z-score) [16] | glycan array binding signal (z-score) (Man(a1-2)Man(a1-3)Man) | glycan array binding signal (z-score) [17] | glycan array binding signal (z-score) [18] | glycan array binding signal (z-score) [19] | glycan array binding signal (z-score) [20] | glycan array binding signal (z-score) [21] | glycan array binding signal (z-score) [22] | glycan array binding signal (z-score) [23] | glycan array binding signal (z-score) [24]
Gal 3 (Homo sapiens), P17931 (protein) MADNFSLHDALSGSGNPNPQGWPGAWGNQPAGAGGYPGASYPGAYPGQAPPGAYPGQAPPGAYHGAPGAYPGAPAPGVYPGPPSGPGAYPSSGQPSAPGAYPATGPYGAPAGPLIVPYNLPLPGGVVPRMLITILGTVKPNANRIQLDFQRGNDVAFHFNPRFNENNRRVIVCNTKLDNNWGREERQSVFPFESGKPFKIQVLVEPDHFKVAVNDAHLLQYNHRVKKLNEISKLGISGDIDLTSASYTMI | 0.166 | 3.36 | 9.93 | 2.81 | 3.94 | 10.3 | -0.199 | -0.12 | -0.087 | -0.188 | 10.2 | -0.196 | -0.083 | -0.181 | 3.5 | -0.187 | 0.13 | 0.851 | -0.192 | 2.23 | -0.132 | -0.201 | -0.186 | -0.177 | -0.199 | -0.15 | -0.2 | -0.188 | -0.197 | 1.65 |  |  | 
LEA (Lycopersicon esculentum) (protein) NEVFDVPMNETIGVESINASVGGYPRCGAQGDGGNCPSGMCCSVWGWCGKTYGYCAPQNCQKQCPAPYPEGRCGWQADGKSCPNGKCCSYGGWCGTTSDYCARQNCQKQCILPSPPPPPPPPPGFPRPECGLQKNGERCTKPGECCSIWGLCGATYKYCDPQHCQKQCSAPFPPGRCGWQADGRPCPTGQCCSFSGWCGTTSAHCTYPQCVSQCNDPRFPSSLNNRIQSFML |  |  |  |  |  |  |  |  |  |  |  |  |  |  |  |  |  |  |  |  |  |  |  |  |  |  |  |  |  |  | -0.536 | -0.502 | -0.041
